Screening data from PubChem BioAssay.
This is a sample that favours compounds with a hit; in the whole collection about 0.83% have one here.
Gli-Sufu block: blocks Gli-Sufu signaling in a luciferase reporter. inhibition, % at 5 µM. Sufu-KO-LIGHT fibroblasts, Gli luciferase reporter luminescence. 340,000 compounds, 0.74% hits;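 active = inhibition above about 55%, limit read from the data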;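 note: 0% = DMSO-treated cells and 100% = wells with medium but no cells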
SRC3 inh: human NCOA3 inhibition | Q9Y6Q9 | HEK293 GAL4-SRC3 luciferase reporter, luminescence | inhibition, % at 3.6 µM | 360,000 compounds, 0.17% hits | AID 588352;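 active = inhibition above a per-campaign cutoff, the mean of all compounds plus 3 SD, cut at about 60% in these data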;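 note: 0% = DMSO-treated cells and 100% = gossypol-treated cells at 36 µM; higher means less SRC3-driven luciferase light from the GAL4 reporter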
SRC1 inh: human NCOA1 inhibition. AID 588354. Q15788. HEK293 GAL4-SRC1 luciferase reporter, luminescence. inhibition, % at 3.6 µM. 360,000 compounds, 0.12% hits;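 active = inhibition above the campaign mean plus 3 SD, with each screening campaign given its own cutoff, cut at about 60% in these data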;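 note: 0% = DMSO treated cells and 100% = gossypol at 36 µM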
SRC2 inh: human SRC2 (NCOA2) inhibition | HEK293 GAL4-SRC2 luciferase reporter, luminescence | AID 651957 | inhibition, % at 9 µM | 370,000 compounds, 0.17% hits;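 active = inhibition above the mean inhibition of all tested compounds plus 3 SD, set per campaign, cut at about 52% in these data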;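 note: 0% = DMSO treated cells and 100% = cells given Gossypol at 36 µM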
NR5A2 inv ag: inverse agonists of human LRH-1 (NR5A2); 360,000 compounds, 0.13% hits; HEK293T StAR-luciferase reporter, LRH-1 transfected, 24 h; inhibition, % at 3.6 µM;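 active = inhibition above the mean inhibition of all tested compounds plus 3 SD, cut at about 73% in these data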;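 note: 0% = DMSO wells and 100% = reporter-only cells lacking LRH-1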
Gli antag conf: Gli-SUFU antagonism confirmation, single concentration; shares compounds with Gli-Sufu block; Sufu-KO-LIGHT cells, Gli luciferase reporter, luminescence; inhibition, % at 5 µM; 2,500 compounds, 40% hits; AID 602428;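 active = mean inhibition at 5 µM reaching about 45%, limit read from the data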;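 note: plate controls were DMSO-treated cells for no effect and wells lacking cells for full effect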
Gli cytotox: cytotoxicity counter-screen for Gli-SUFU antagonists. cytotoxicity, % at 5 µM. 2,500 compounds, 32% hits. Sufu-KO-LIGHT cells cytotoxicity, ATP luminescence. shares compounds with Gli-Sufu block;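 active = mean cytotoxicity at 5 µM above about 25%, limit read from the data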;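 note: cells exposed to compound overnight for roughly 16 to 18 hours; plate controls were DMSO wells with cells for no effect and medium without cells for full effect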
Wnt3a counter: counter-screen for Gli-SUFU antagonists: Wnt3a reporter inhibition; shares compounds with Gli-Sufu block; inhibition, % at 6.25 µM; 2,500 compounds, 20% hits; Wnt-LIGHT cells, Wnt3a-driven luciferase reporter, luminescence; AID 651995;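 active = mean inhibition above about 25%, limit read from the data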
* marks the source's active call; other numbers are inactive results; / = no result shown.

SMILES	Gli-Sufu block	SRC3 inh	SRC1 inh	SRC2 inh	NR5A2 inv ag	Gli antag conf	Gli cytotox	Wnt3a counter
O=C(CSc1nc2ccccc2nc1N1CCCCC1)NCc1ccc(Cl)cc1Cl	/	/	/	-2	/	/	/	/
COC(=O)CCCn1cc(CN2CC=CS2(=O)=O)nn1	/	/	/	11	/	/	/	/
CCCCCCCCCCCCCCCC(O)C[N+](C)(C)CCO (stereo not drawn)	9	4	4	8	9	/	/	/
O=C(CC(Cc1ccccc1)C(=O)O)Nc1ccc(F)cc1 (stereo not drawn)	10	3	-14	12	3	/	/	/
CCCCCN1CSC(=S)N(Cc2ccccc2)C1	21	-13	-1	-8	-3	/	/	/
CCOC(=O)c1ccc(NC(=O)CSc2nnc(CNC(=O)c3ccccc3F)o2)cc1	96*	1	6	-11	33	17	-9	11
COc1cc(C2CC(=O)Oc3cc4c(cc32)OCO4)cc(OC)c1OC (stereo not drawn)	-9	4	1	13	21	/	/	/
O=c1c2c([nH]c3ccccc13)CCC2	60*	14	-4	-18	4	30	6	6
Cc1cc(Nc2cccc(F)c2)nc(NCc2ccccc2)n1	59*	-8	10	17	27	40	19	6
COc1ccc(N(CC(=O)NCc2ccc(F)cc2)S(=O)(=O)c2c(C)n[nH]c2C)cc1	-4	5	-2	-7	6	/	/	/
